Source: PubChem BioAssay (NCI)
About 83,000 compounds went through this panel and 20% of them were active in at least one assay; those are over-represented in the sample as a whole.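 Each cell line was grown in a 96-well plate and treated with one concentration of compound for 48 hours. Values below 10 were considered active.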 Values without a mark were called inactive. Calls of active or inactive are those of the source.

Key:
Assay in all cases: NCI-60 one-dose screen, 48 h (100 = growth as untreated, 0 = no growth, -100 = all killed)
A549/ATCC NSCLC = details: 10 µM unless noted
COLO 205 colon = details: 10 µM
MDA-MB-231 breast = details: 10 µM unless noted
RXF 393 renal = details: 10 µM unless noted
SF-295 CNS = details: 10 µM unless noted
UACC-257 melanoma = details: 10 µM unless noted
HT29 colon = details: 10 µM unless noted
SNB-19 CNS = details: 10 µM unless noted
SK-MEL-5 melanoma = details: 10 µM unless noted
UO-31 renal = details: 10 µM unless noted
A498 renal = details: 10 µM unless noted
OVCAR-8 ovarian = details: 10 µM unless noted
OVCAR-5 ovarian = details: 10 µM unless noted
HS 578T breast = details: 10 µM unless noted
T-47D breast = details: 10 µM unless noted
MDA-MB-435 melanoma = details: 10 µM unless noted
HCT-116 colon = details: 10 µM unless noted
HCC-2998 colon = details: 10 µM unless noted
SN12C renal = details: 10 µM unless noted
SK-OV-3 ovarian = details: 10 µM unless noted

Compound | growth (A549/ATCC NSCLC) [%] | growth (COLO 205 colon) | growth (MDA-MB-231 breast) | growth (RXF 393 renal) | growth (SF-295 CNS) [%] | growth (UACC-257 melanoma) | growth (HT29 colon) [%] | growth (SNB-19 CNS) [%] | growth (SK-MEL-5 melanoma) | growth (UO-31 renal) | growth (A498 renal) [%] | growth (OVCAR-8 ovarian) [%] | growth (OVCAR-5 ovarian) [%] | growth (HS 578T breast) [%] | growth (T-47D breast) | growth (MDA-MB-435 melanoma) | growth (HCT-116 colon) | growth (HCC-2998 colon) [%] | growth (SN12C renal) [%] | growth (SK-OV-3 ovarian) [%]
Cc1nnc([S-])s1.[Au+].c1ccc([PH+](c2ccccc2)c2ccccc2)cc1 | 74.6 | -31.7% (active) | 4.44% (active) | -84.6% (active) | 75 | -12.4% (active) | 12 | 19.2 | -45.9% (active) | -3.87% (active) | 25.1 | 15.9 | 63.6 | 30.8 | -40.2% (active) | 5.65% (active) | -60.1% (active) | 37 | – | –
n1nc(-c2nonc2-c2nn[nH]n2)n[nH]1 | 95.2 | 117% | 105% | 93.7% | 94.5 | 100% | 107 | 105 | 104% | 92.5% | 81.9 | 109 | 108 | – | 105% | 97.7% | 106% | 106 | 102 | 115
O=C(O)C1(Br)CC12c1ccccc1-c1ccccc12 (stereo unspecified) | 98.4 | 115% | 115% | 99.5% | – | 94.8% | 104 | 104 | 98.4% | 82.4% | – | 99.6 | 104 | 110 | 82.5% | 108% | 100% | 106 | 107 | 101
NC(=O)OCC(CO)(c1ccccc1)c1ccccc1 | 103 | 105% | 114% | 99.6% | 93.5 | 105% | 97.9 | – | 96.4% | 80.1% | 81.7 | 100 | 95.3 | 110 | 97.3% | 101% | 92.1% | 107 | 98.4 | 99.1
O=C(O)CNC(=O)c1ccccc1 | 101 | 104% | 110% | 102% | 104 | 92.4% | 114 | 98.6 | 98.9% | 95.8% | 85 | 113 | 98.6 | 108 | 104% | 100% | 98.2% | 98.9 | 107 | 104
C/C(=N/OC(=O)N(C)C)c1cc(Cl)ccc1Cl | 101 | 100% | 111% | 102% | 98.6 | 103% | 100 | 101 | 100% | 77.4% | 86.8 | 103 | 104 | 105 | 96.7% | 99.2% | 101% | 102 | 103 | 98.3
CC(=O)OC1CCC2(C)C(=CCC3C4CC(CN5CC5)C(=O)C4(C)CCC32)C1 (stereo unspecified) | 94.1 | 89.2% | 99.6% | 93.6% | 95.5 | 93.3% | 85.2 | 98.4 | 99.1% | 34.1% | 86.7 | 85 | 97.7 | 87.5 | -11.8% (active) | 90.4% | 74.4% | 112 | – | 98.2
CCOC(=O)C1(c2ccccc2)CCN(CC(=O)c2ccc(NC(C)=O)cc2)CC1 | 95 | 103% | 102% | 124% | 110 | 104% | 103 | 102 | 103% | – | 94.5 | 110 | 100 | 113 | 88.2% | 106% | 97.7% | – | 93.2 | 101
Oc1ccccc1OB(Oc1ccccc1O)N(CCCl)CCCl | 67 | 98.4% | 71% | 94.9% | 102 | 84.4% | 85.9 | 87.2 | 89.9% | 51.9% | 88.6 | 77.2 | 102 | 106 | 101% | 87.4% | 86.8% | 98.4 | 78.4 | 112
CNC(=O)O/N=C(/C)c1ccc(Cl)cc1 | 99.3 | 107% | 120% | 110% | 101 | 104% | 99.1 | 112 | 101% | 83.8% | 92.2 | 102 | 111 | 137 | 91.8% | 98.3% | 99.9% | 105 | 105 | 96.8
